Hit rate of the full screen: of about 5,500 compounds, about 2,000 (36%) were called active. Roughly 18% stayed inconclusive and do not appear here. Rule as the data show it: active = normalized growth mostly below about 0.91 (no sharp cut-off); inconclusive = no clear call, values can overlap the other calls; inactive = mostly above about 0.92. The list shows a part of the results.
Test: chemical genetic growth profiling, strain panel (AID 1159580);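 also: tested at 20 µM; growth read once vehicle control cultures reached saturation at 30 °C; 1 = growth at the plate median or of vehicle wells; lower values mean less growth of the strain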
Conditions: growth OD
[1] = S. cerevisiae deletion strains, locus YAL013W, strain DEP1, active compounds read low
[2] = S. cerevisiae deletion strains, locus YBR229C, strain ROT2, active compounds read low
[3] = S. cerevisiae deletion strains, locus YDL101C, strain DUN1, active compounds read low
[4] = S. cerevisiae deletion strains, locus YDL134C, strain PPH21, active compounds read low
[5] = S. cerevisiae deletion strains, locus YDR150W, strain NUM1, active compounds read low
[6] = S. cerevisiae deletion strains, locus YEL061C, strain CIN8, active compounds read low
[7] = S. cerevisiae deletion strains, locus YGR078C, strain PAC10, active compounds read low
[8] = S. cerevisiae deletion strains, locus YHR030C, strain SLT2, active compounds read low
[9] = S. cerevisiae deletion strains, locus YHR087W, strain rtc3, active compounds read low
[10] = S. cerevisiae deletion strains, locus YJR075W, strain HOC1, active compounds read low
[11] = S. cerevisiae deletion strains, locus YLR039C, strain RIC1, active compounds read low
[12] = S. cerevisiae deletion strains, locus YLR058C, strain SHM2 (second series), active compounds read low
[13] = S. cerevisiae deletion strains, locus YLR085C, strain ARP6, active compounds read low
[14] = S. cerevisiae deletion strains, locus YLR262C, strain YPT6, active compounds read low
[15] = S. cerevisiae deletion strains, locus YML094W, strain GIM5, active compounds read low
[16] = S. cerevisiae deletion strains, locus YMR219W, strain ESC1, active compounds read low
[17] = S. cerevisiae deletion strains, locus YMR263W, strain SAP30, active compounds read low
[18] = S. cerevisiae deletion strains, locus YMR307W, strain GAS1, active compounds read low
[19] = S. cerevisiae deletion strains, locus YNL153C, strain GIM3, active compounds read low
[20] = S. cerevisiae deletion strains, locus YNL298W, strain CLA4 (second series), active compounds read low
[21] = S. cerevisiae deletion strains, locus YNL322C, strain KRE1, active compounds read low
[22] = S. cerevisiae deletion strains, locus YNR030W, strain Alg12, active compounds read low
[23] = S. cerevisiae deletion strains, locus YOL006C, strain TOP1, active compounds read low
[24] = S. cerevisiae deletion strains, locus YPL055C, strain LGE1, active compounds read low
[25] = S. cerevisiae deletion strains, locus YPL241C, strain CIN2, active compounds read low
[26] = S. cerevisiae deletion strains, locus YPR135W, strain CTF4, active compounds read low
[27] = S. cerevisiae strains, strain wild type, active compounds read low

Measured: normalized growth

CCc1cccc(C)c1NC(=O)N1CCN(C(=O)OC(C)(C)C)CC1
inactive: [1] 0.992 | [2] 0.99 | [3] 0.987 | [4] 1.01 | [5] 1.03 | [6] 1.01 | [7] 1 | [8] 1.01 | [9] 0.995 | S. cerevisiae deletion strains, locus YJR043C, strain POL32, active compounds read low 1 | [10] 0.988 | [11] 1.04 | [12] 0.99 | [13] 1 | [14] 0.984 | [15] 0.991 | [16] 0.984 | [17] 1.01 | [18] 1.05 | [19] 0.994 | [20] 1.02 | [21] 0.999 | [22] 1.01 | [23] 1.01 | [24] 0.987 | [25] 1.03 | [26] 1.01 | [27] 1

CC(N)=NCc1cccc(CN)c1
inactive: [1] 1.02 | S. cerevisiae deletion strains, locus YAL040C, strain CLN3, active compounds read low 1.01 | S. cerevisiae deletion strains, locus YCL061C, strain MRC1 (second series), active compounds read low 1.01 | [5] 1.01 | S. cerevisiae deletion strains, locus YDR363W, strain ESC2, active compounds read low 1.02 | S. cerevisiae deletion strains, locus YER002W, strain NOP16, active compounds read low 1.03 | [18] 1.03 | S. cerevisiae deletion strains, locus YNL175C, strain NOP13, active compounds read low 1.02 | S. cerevisiae deletion strains, locus YNL197C, strain WHI3, active compounds read low 1 | S. cerevisiae deletion strains, locus YNL224C, strain SQS1, active compounds read low 1 | S. cerevisiae deletion strains, locus YOR083W, strain WHI5 (second series), active compounds read low 0.996 | [25] 1.01

CCSC(SCC)[C@H](O)[C@@H](O)[C@H](O)CO
inactive: [1] 0.976 | [2] 0.992 | [3] 0.993 | [4] 1.01 | [5] 0.995 | [6] 0.998 | [7] 0.981 | [8] 0.939 | [9] 0.98 | [10] 0.994 | [11] 0.992 | [12] 0.993 | [13] 1.05 | [14] 0.904 | [15] 1.02 | [16] 1 | [17] 0.994 | S. cerevisiae deletion strains, locus YNL128W, strain TEP1, active compounds read low 1 | [19] 0.988 | [20] 0.988 | [21] 0.985 | [22] 0.992 | [23] 1.01 | [24] 1 | [25] 1.04 | [26] 0.922 | [27] 0.992

Reference: PubChem BioAssay AID1159580 (chemical genetic matrix, 2015)
